Lassa entry inh: inhibitors of Lassa virus binding or cell entry; Lassa virus pseudotype entry inhibition, cell reporter; AID 540256; Potency, µM (titrated, usually from 37.9 µM), for inactives: top-dose activity change, negative = inhibition, most hits filed as inhibitors; 1.2% of 300,000 active; calls by dose curve; tested in HEK293 cells; also: potency is read from the fitted curve at half-maximal effect; % is scaled to controls: 0 for no effect and ±100 for the full control effect; nearly all actives have a fitted effect of over 50% in size
MARV entry inh: Marburg virus entry inhibition | Marburg virus pseudotyped entry inhibition, cell reporter | Potency, µM (top dose mostly 37.8 µM), without a hit: at the highest dose activity change, negative = inhibition, usual class: inhibitors | 1.8% of 300,000 active | AID 540276; calls by dose curve; tested in HEK293 cells; also: potency is read from the fitted curve at half-maximal effect; % is scaled to controls: 0 for no effect and ±100 for the full control effect
HCV inh: inhibitors of hepatitis C virus infection | Huh7.5.1 HCVcc-Cre infection, luciferase reporter, 44 h | Potency, µM (highest dose often 41.8 µM), inactives show top-dose activity change, negative = inhibition, usual class: inhibitors | 3.4% of 340,000 active | AID 651820; active = well fitted inhibition curve with a large enough effect; inconclusive = small, poorly fitted or top-dose-only effect, or another doubt; inactive = no such curve, though single readings can be large or run the other way; also: potency is read from the fitted curve at half-maximal effect; % is scaled to controls: 0 for no effect and ±100 for the full control effect
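After 44 h co-culture of compound, cells and HCVcc-Cre (~0.5 moi), substrate is added for 15 min at room temperature and luciferase measured over 15 sec. Cells were seeded at 1,000/well and pre-cultured 4 h.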
FMDV antiviral: foot and mouth disease virus antiviral activity; AID 1159524; 1.2% of 410,000 active; FMDV antiviral cell-based qHTS; Potency, µM (highest dose often 57.9 µM), for inactives: top-dose activity change, negative = inhibition, most hits filed as inhibitors; calls by dose curve; tested in HEK293T cells; also: read-out not given here; potency is read from the fitted curve at half-maximal effect; % is scaled to controls: 0 for no effect and ±100 for the full control effect; nearly all actives have a fitted effect of over 45% in size
HCMV inh: blocks human cytomegalovirus replication; HFF cells, HCMV-luciferase reporter, 72 h; hits give low values; activity change, negative = inhibition, % at 57.5 µM; 4.5% of 410,000 active; AID 1259415; in the data active = activity change below about -60%; inconclusive = no clear call, values can overlap the other calls; inactive = above about -39%; also: % is scaled to controls: 0 for no effect and ±100 for the full control effect
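Luciferase read-out from HCMV-luciferase-infected HFFs (MOI 1 PFU/cell) 72 h post infection at 37C; compounds added after 16 h cell attachment; activity normalized between buffer-only basal and Salinomycin (10uM) inhibitor controls.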
SARS PLP yeast: inhibitors of SARS-CoV papain-like protease in yeast | S. cerevisiae expressing SARS-CoV PLpro, growth rescue | 0.19% of 330,000 active | Potency, µM (doses to about 32.9 µM), for inactives: top-dose activity, positive = growth rescue, hits mostly activators; calls by dose curve; also: potency is read from the fitted curve at half-maximal effect; 0% is about no effect; nearly all actives have a fitted effect of over 55% in size
An asterisk follows results filed as active; ? = inconclusive; . = no result given; [ ] = remark or other dose. The list is not random: actives were taken first. Their share in the collection is about 8%.

SMILES	Lassa entry inh	MARV entry inh	HCV inh	FMDV antiviral	HCMV inh	SARS PLP yeast
COc1ccc(-c2csc(C(O)c3ccc(OC)cc3)n2)cc1 (stereo unspecified)	.	.	.	-25%	-72*	.
Cn1c(=O)c2cc(NC(=S)NCc3ccccc3F)ccc2n1Cc1cccc(C(F)(F)F)c1	.	.	.	-10%	-69*	.
C=CCN1c2ccccc2[C@]23C[C@@H](C(=O)OC)N(C(=O)Nc4ccc(C(F)(F)F)cc4)C2=NC(C(=O)OC)=C(C(=O)OC)[C@H]13	.	17%[14.2 µM]	.	.	.	.
CN1c2ccccc2C2(C)CCCC3=Cc4cc([N+](=O)[O-])cc([N+](=O)[O-])c4OC312 (stereo unspecified)	-6%	?	2%	?	-60*	17%
CCOC(=O)N(NC(=O)C(O)(c1ccccc1)c1ccccc1)c1ccccc1	-13%	18%	27%	0%	4	1%
COc1ccc(Nc2cc3c(cn2)cc(-c2cccc(F)c2)n3C)cn1	.	.	.	.	-38	.
COc1ccc(/C=C/C(=O)c2ccc(NC3=NCCCS3)cc2)cc1OC	-2%	?	?	16µM*	87	-3%
O=C(NC12CC3CC(CC(C3)C1)C2)c1ccc(-c2cccc(Cl)c2)o1	-21%	-25%	?	29%	-63*	-53%
CCOCc1c(C(=O)Nc2ccccc2N2CCN(C)CC2)oc2ccccc12	4%[46.1 µM]	?	11µM*	-24%	12	-8%
Cc1cc(C(=O)COc2ccc(C#N)cc2)c(C)n1-c1ccc2c(c1)OCO2	2%	-14%	-20%	?	-66*	29%
Cc1nc(N)sc1-c1csc(Nc2ccccn2)n1	?	?	-24%	-25%	9	3%
Cc1ccc(N(C(=O)c2ccc3c(c2)OCO3)C2C=CS(=O)(=O)C2)cc1 (stereo unspecified)	0%	-1%	4%	.	-29	2%
c1ccc(-c2cnc(CSc3ncnc4sccc34)o2)cc1	4%	-11%	11µM*	-6%	3	-49%
COCCN(C(=O)CCC(=O)Nc1nccs1)C(C(=O)NC(C)(C)C)c1ccc(C)cc1 (stereo unspecified)	-7%	-5%[46.1 µM]	9%	-11%	-74*	1%
Nc1cccc2c1C(=O)N(CCOc1ccc(F)cc1)C2=O	?	?	23%	21%	93	-7%
S=C(Nc1ccccc1)N1CCN(C(=S)c2ccccc2)CC1	?	8%[46.1 µM]	4%	-8%	-102*	0%
COc1ccc([C@]23Cc4c(ccc5ccccc45)C(O2)C2=C(CC4(CCCCC4)OC2=O)O3)cc1	.	.	.	.	.	3%[6.58 µM]
COc1ccc(-c2nc3sc(CCNC(=O)c4ccccc4C)c(C)n3n2)cc1	-23%[46.1 µM]	.	.	-11%	18	.
C=CCOC(=O)c1[nH]c2c(c1C)C(=O)CC(c1cc(OC)c(OC)c(OC)c1)C2 (stereo unspecified)	?	?	?	11µM*	.	4%
CN(c1ccc(OCC(=O)OCC(=O)Nc2ccc(F)cc2)cc1)S(=O)(=O)c1ccc(Cl)cc1	21%	15%	45%	2%	15	-18%
CN(C)c1ncnc2c1ncn2C1OC(CO)C(O)C1O (stereo unspecified)	?	?	4.5µM*	-18%	2	-1%
Cc1ccc(NC(=S)N=Nc2c(O)n(C)c3ccc(S(=O)(=O)N4CCOCC4)cc23)cc1	?	-12%	?	4%	-77*	21%
COc1cc(/C=C/c2ccc3c(Br)cc(Br)c(O)c3n2)ccc1O	.	.	8.9µM*	?	-100*	-2%
COc1ccc(N=C2C(=O)Nc3ccccc32)cc1	?	6%	10%	31%	-13	-5%
O=C(Cc1ccccc1)Nc1ccc(NC(=O)c2ccccc2)nc1	5%	?	-25%	92%	-17	1%
SMILES	Lassa entry inh	MARV entry inh	HCV inh	FMDV antiviral	HCMV inh	SARS PLP yeast
CN(C)S(=O)(=O)c1ccc(C(=O)Nc2ccc(S(=O)(=O)NC3=NCCCCC3)cc2)cc1	-16%	-6%[46.1 µM]	-10%	-15%	-10	11%
COc1cccc(-n2ncc3c(NN=Cc4ccncc4)ncnc32)c1	17%	.	.	.	.	.
Cc1ccccc1-n1ncc2c(SCC(=O)NC3CCCC3)ncnc21	.	?	4µM*	?	-72*	3%
O=C(NCC(c1ccco1)N1CCN(c2ccccc2F)CC1)c1cccs1 (stereo unspecified)	-17%	?	1%[8.37 µM]	-5%	.	-7%
COc1ccc2[nH]c3c(c2c1)CCN1C(=O)C(CC(=O)NCc2ccc(OC)c(OC)c2)C[C@H](C(=O)N2CCCCC2)[C@@]31CCc1ccccc1 (stereo partly specified)	.	.	10µM*	-27%	?	3%
COCCN1CCN(C(=O)c2cnn(-c3nccc(-c4ccccc4OC)n3)c2-c2ccco2)CC1	.	.	.	-17%	.	.
CCOC(=O)C1=CNS(=O)(=O)NC1c1ccc2ccccc2c1 (stereo unspecified)	.	.	6.3µM*	-3%	2	17%
C[C@H]1C(C(=O)N2CCCC2)=Cc2[nH]c(=O)[nH]c2C=C1c1ccccc1	.	18%[14.2 µM]	.	.	.	.

Screening data deposited in PubChem by National Center for Advancing Translational Sciences (NCATS).
